Test results: publication PMC5540273 (PLoS ONE, 2017)

Experiments:
Details in all cases: concentration: 1 μM, replicates: in singlicate; n = 1
ULK3 = test system: ULK3
VEGFR2 = test system: T1, VEGFR2
T1 construct: gene KDR

VPS34 = test system: T2, VPS34
T2 construct: gene PIK3C3

VRK2 = test system: VRK2
WEE1 = test system: WEE1
WEE2 = test system: WEE2
WNK1 = test system: WNK1
WNK2 = test system: WNK2
WNK3 = test system: WNK3
WNK4 = test system: WNK4
YANK1 = test system: T3, YANK1
T3 construct: gene STK32A

YANK2 = test system: T4, YANK2
T4 construct: gene STK32B

YANK3 = test system: T5, YANK3
T5 construct: gene STK32C

YES = test system: T6, YES
T6 construct: gene YES1

YSK1 = test system: T7, YSK1
T7 construct: gene STK25

YSK4 = test system: T8, YSK4
T8 construct: gene MAP3K19

ZAK = test system: ZAK
ZAP70 = test system: ZAP70
p38-alpha = test system: T9, p38-alpha
T9 construct: gene MAPK14

p38-beta = test system: T10, p38-beta
T10 construct: gene MAPK11
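Also: KINOMEscan kinase panel screen.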

Row | SMILES | %Inh (ULK3) [%] | %Inh (VEGFR2) [%] | %Inh (VPS34) [%] | %Inh (VRK2) [%] | %Inh (WEE1) [%] | %Inh (WEE2) [%] | %Inh (WNK1) [%] | %Inh (WNK2) [%] | %Inh (WNK3) [%] | %Inh (WNK4) [%] | %Inh (YANK1) [%] | %Inh (YANK2) [%] | %Inh (YANK3) [%] | %Inh (YES) [%] | %Inh (YSK1) [%] | %Inh (YSK4) [%] | %Inh (ZAK) [%] | %Inh (ZAP70) [%] | %Inh (p38-alpha) [%] | %Inh (p38-beta) [%]
1 | COc1cccc(C2=C(N(C)c3ccccc3)C(=O)NC2=O)c1 [SB-334865] | 12 | 1 | 0 | 10 | 4 | 0 | 8 | 0 | 20 | 15 | 0 | 0 | 2 | 21 | 8 | 37 | 20 | 0 | 14 | 0
2 | Nc1n[nH]c2ncc(-c3ccccc3)cc12 [SB-517081] | 14 | 16 | 0 | 11 | 17 | 2 | 12 | 0 | 27 | 35 | 9 | 0 | 23 | 20 | 8 | 52 | 25 | 0 | 13 | 0
3 | FC(F)(F)c1ccc(-c2ncn(CCCN3CCOCC3)c2-c2ccncc2)cc1 [SB-217780] | 4 | 14 | 13 | 42 | 48 | 34 | 20 | 0 | 15 | 0 | 17 | 1 | 7 | 3 | 0 | 10 | 17 | 12 | 25 | 5
4 | CCS(=O)c1ccc(-c2coc3ccc(-c4nnc(C)o4)cc23)cc1 (stereo not shown) | 0 | 10 | 15 | 2 | 7 | 0 | 0 | 3 | 0 | 11 | 5 | 11 | 0 | 0 | 0 | 15 | 8 | 0 | 0 | 5
5 | CCC(=O)c1c(-c2ccccc2)c2cc(Cl)ccc2c(=O)n1Cc1cc(S(C)(=O)=O)n(CCC(C)(C)O)n1 | 0 | 2 | 0 | 0 | 0 | 0 | 0 | 31 | 0 | 25 | 19 | 13 | 23 | 0 | 0 | 0 | 27 | 3 | 16 | 6
6 | CCn1c(-c2ccoc2)nc2cnccc21 [SB-733887] | 11 | 65 | 0 | 8 | 4 | 0 | 15 | 18 | 19 | 0 | 0 | 4 | 27 | 0 | 12 | 49 | 34 | 0 | 0 | 0
7 | O=C(Nc1n[nH]c2cc(-c3ccccc3F)ccc12)C1CC1 [SB-733371] | 33 | 4 | 0 | 0 | 5 | 0 | 0 | 0 | 0 | 6 | 0 | 0 | 0 | 0 | 0 | 87 | 0 | 0 | 4 | 9
8 | COc1ccc(-n2cnc3c(N)ncnc32)cc1 [SKF-97236] | 10 | 0 | 27 | 0 | 0 | 0 | 11 | 19 | 0 | 0 | 0 | 10 | 0 | 0 | 0 | 34 | 15 | 0 | 0 | 21
9 | Cc1nnc(-c2ccc(C)c(-c3ccc(C(=O)O)cc3)c2)o1 [GW608005] | 0 | 3 | 0 | 0 | 0 | 0 | 30 | 0 | 15 | 0 | 0 | 0 | 9 | 0 | 0 | 15 | 0 | 0 | 0 | 0
10 | COc1cc2ncn(-c3cc(OCc4ccc(S(C)(=O)=O)cc4)c(C(N)=O)s3)c2cc1OC [GW869979] | 22 | 20 | 33 | 2 | 0 | 0 | 0 | 58 | 0 | 51 | 7 | 0 | 0 | 28 | 0 | 57 | 0 | 17 | 1 | 1
11 | CCCNC(=O)Nc1ccc(Oc2ncnc3ccn(C)c23)cc1 | 30 | 13 | 34 | 0 | 0 | 13 | 0 | 3 | 0 | 0 | 0 | 8 | 13 | 0 | 3 | 33 | 1 | 0 | 2 | 15
